# From PubChem BioAssay (EPA / NIEHS)
# Inconclusive results are not listed. Active and inactive are the calls of the source. Rule for the calls, unless noted: active = hit-call score of the fitted dose curve at least 0.9, where 1 is the maximum; inconclusive = response in the unintended direction; inactive = score below 0.9.
# Legend:
# [1] = Tanguay_ZF_120hpf_PE_legacy: (Legacy) Oregon State University Tanguay Lab 120 Hour Post-fertilization zebrafish Assay for Pericardial Edema (AID 2283640);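 for AC50: potency for increased incidence of pericardial edema versus DMSO baseline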
# Procedure, shortened: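 Read-out is the presence or absence of pericardial edema at 120 hpf under brightfield, with gain of signal fitted against DMSO controls. Larvae (5D wild-type) were statically exposed at 28C with 0.64% final DMSO.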
# [2] = Tanguay_ZF_120hpf_BRAI_legacy: (Legacy) Oregon State University Tanguay Lab 120 Hour Post-fertilization zebrafish Assay for Brain Malformation (AID 2283641)
# Procedure, shortened: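 Brain malformation in Tropical 5D zebrafish was recorded as a binary endpoint after static compound exposure from early development to 120 hpf at 28C. Activity was analysed against DMSO as negative control.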
# [3] = Tanguay_ZF_120hpf_SOMI_legacy: (Legacy) Oregon State University Tanguay Lab 120 Hour Post-fertilization zebrafish Assay for Somite Malformation (AID 2283647)
# Procedure, shortened: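 5D WT zebrafish; chorion removed 4 hpf; 1 embryo/well from 6 hpf; static exposure to 120 hpf, 28C, 0.64% DMSO final. Endpoint: somite malformation, binary, brightfield. Mortality excluded.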
# [4] = Tanguay_ZF_120hpf_PFIN_legacy: (Legacy) Oregon State University Tanguay Lab 120 Hour Post-fertilization zebrafish Assay for Pectoral Fin Malformation (AID 2283648);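 note: each larva judged yes or no for fin defect by brightfield with dead larvae skipped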
# Procedure, shortened: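 5D WT zebrafish; pronase dechorionation 4 hpf; 1 embryo/well at 6 hpf; static exposure to 120 hpf, 28C, sealed, foil-covered; final DMSO 0.64% v/v; 5 uM trimethyltin chloride positive control; fin defect scored yes/no.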
# [5] = Tanguay_ZF_120hpf_CFIN_legacy: (Legacy) Oregon State University Tanguay Lab 120 Hour Post-fertilization zebrafish Assay for Caudal Fin Malformation (AID 2283649)
# Procedure, shortened: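 Embryos were collected from Tropical 5D wild-type adults and dechorionated at 4 hpf. At 6 hpf each was exposed, one per well, at 0.64% DMSO and 28C. At 120 hpf fin morphology was scored; dead embryos were excluded.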
# [6] = Tanguay_ZF_120hpf_PIG_legacy: (Legacy) Oregon State University Tanguay Lab 120 Hour Post-fertilization zebrafish Assay for Pigmentation Malformation (AID 2283650)
# Procedure, shortened: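 Pronase dechorionation at 4 hpf; embryos plated at 6 hpf, one per well; static exposure, sealed and foil-covered, 28C, to 120 hpf; pigmentation read by brightfield, binary; DMSO 0.64% baseline, 5uM trimethyltin chloride positive control.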
# [7] = Tanguay_ZF_120hpf_CIRC_legacy: (Legacy) Oregon State University Tanguay Lab 120 Hour Post-fertilization zebrafish Assay for Circulatory Malformation (AID 2283651)
# Procedure, shortened: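 Read-out: presence or absence of circulatory malformation at 120 hpf, scored by brightfield microscopy, fitted in the gain-of-signal direction against DMSO baseline. Wild-type 5D larvae were exposed from 6 hpf after enzymatic chorion removal.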
# [8] = Tanguay_ZF_120hpf_SWIM_legacy: (Legacy) Oregon State University Tanguay Lab 120 Hour Post-fertilization zebrafish Assay for Swim Bladder Malformation (AID 2283654);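 note: swim bladder malformation in each larva scored yes or no under brightfield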
# Procedure, shortened: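 Embryos lacking chorions were exposed individually and statically to test chemical from 6 to 120 hpf at 28C, with 0.64% DMSO as vehicle. At 120 hpf, swim bladder malformation was recorded as present or absent by brightfield microscopy.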
# [9] = read-out: solute carrier (SLC22A6), SLC22A6 (gene 9356); assay: LTEA_HepaRG_SLC22A6: Life Technologies and Expression Analysis (LTEA) Assay for solute carrier (SLC22A6) using HepaRG (AID 2283653; active = hit-call score of the fitted dose curve at least 0.9, where 1 is the maximum; inactive = score below 0.9); conditions: mRNA level, 48 h; actives raise or lower the signal
# Procedure, shortened: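 This endpoint tracks SLC22A6 mRNA induction or suppression in human HepaRG cultures after 48 h dosing, concentrations reaching 100 uM. Values derive from bidirectional fitting against DMSO controls.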
structure (smiles),measurement,setting,value
Oc1ccc2c(c1)OC[C@@H](N1CCC(O)(c3ccc(F)cc3)CC1)[C@H]2O,outcome,[1],inactive
same,outcome,[2],inactive
same,outcome,[3],inactive
same,outcome,[4],inactive
same,outcome,[5],inactive
same,outcome,[6],inactive
same,outcome,[7],inactive
same,outcome,[8],inactive
CCCCCCC(=O)OCC,outcome,[1],inactive
same,outcome,[2],inactive
same,outcome,[3],inactive
same,outcome,[4],inactive
same,outcome,[6],inactive
same,outcome,[7],inactive
same,outcome,[8],inactive
CCCCC(CC)COC(=O)CC(C(=O)OCC(CC)CCCC)S(=O)(=O)O (centres undefined),outcome,[1],inactive
same,outcome,[2],inactive
same,outcome,[3],inactive
same,outcome,[4],inactive
same,outcome,[5],inactive
same,outcome,[6],inactive
same,outcome,[7],inactive
same,outcome,[8],inactive
CCc1c(C(=O)NN2CCCCC2)nn(-c2ccc(Cl)cc2Cl)c1-c1ccc(Br)cc1,outcome,[1],inactive
same,outcome,[2],inactive
same,outcome,[3],inactive
same,outcome,[5],inactive
same,outcome,[6],inactive
same,outcome,[7],inactive
same,outcome,[8],inactive
Nc1nc(N)c2nc(CNc3ccc(C(=O)N[C@@H](CCC(=O)O)C(=O)O)cc3)cnc2n1,outcome,[1],inactive
same,outcome,[2],inactive
same,outcome,[3],inactive
same,outcome,[4],inactive
same,outcome,[6],inactive
same,outcome,[7],inactive
COc1ccc2c(c1)c(CC(=O)O)c(C)n2C(=O)c1ccc(Cl)cc1,outcome,[1],inactive
same,outcome,[2],inactive
same,outcome,[3],inactive
same,outcome,[4],inactive
same,outcome,[5],inactive
same,outcome,[6],inactive
same,outcome,[7],inactive
same,outcome,[8],inactive
CCOC(=O)C(C)(C)Oc1ccc(Cl)cc1,outcome,[1],inactive
same,outcome,[2],inactive
same,outcome,[3],inactive
same,AC50,[5],69.7 µM (active)
same,outcome,[6],inactive
same,outcome,[7],inactive
same,outcome,[8],inactive
Cc1oc(-c2ccccc2)nc1CCOc1cccc2c1ccn2CCC(=O)O,outcome,[1],inactive
same,outcome,[2],inactive
same,outcome,[3],inactive
same,outcome,[4],inactive
same,outcome,[6],inactive
same,outcome,[7],inactive
same,outcome,[8],inactive
CC(=O)OCCOCCOCCOC(C)=O,outcome,[1],inactive
same,outcome,[2],inactive
same,outcome,[3],inactive
same,outcome,[4],inactive
same,outcome,[5],inactive
same,outcome,[7],inactive
same,outcome,[8],inactive
O=C(O)CCCCC(=O)O,outcome,[1],inactive
same,outcome,[2],inactive
same,outcome,[3],inactive
same,outcome,[4],inactive
same,outcome,[5],inactive
same,outcome,[6],inactive
same,outcome,[7],inactive
same,outcome,[8],inactive
Cc1ccc2ncccc2c1,outcome,[1],inactive
same,outcome,[2],inactive
same,outcome,[3],inactive
same,outcome,[4],inactive
same,outcome,[5],inactive
same,outcome,[6],inactive
same,outcome,[7],inactive
same,outcome,[8],inactive
COc1cc(C=O)ccc1O,AC50,[1],37.6 µM (active)
same,AC50,[2],44.7 µM (active)
same,outcome,[3],inactive
same,AC50,[4],42.8 µM (active)
same,outcome,[5],inactive
same,AC50,[6],45.9 µM (active)
same,outcome,[9],inactive
C[Si]1(C)O[Si](C)(C)O[Si](C)(C)O[Si](C)(C)O1,outcome,[1],inactive
same,outcome,[2],inactive
same,outcome,[3],inactive
same,outcome,[4],inactive
same,outcome,[5],inactive
same,outcome,[6],inactive
same,outcome,[8],inactive
OC[C@@H](O)[C@@H](O)[C@H](O)[C@H](O)CO,outcome,[1],inactive
same,outcome,[2],inactive
same,outcome,[3],inactive
same,outcome,[4],inactive
same,outcome,[5],inactive
same,outcome,[6],inactive
same,outcome,[8],inactive
O=c1[nH]cc(F)c(=O)[nH]1,outcome,[1],inactive
same,outcome,[2],inactive
same,outcome,[3],inactive
same,outcome,[4],inactive
same,outcome,[5],inactive
same,outcome,[6],inactive
same,outcome,[8],inactive
CC(=O)Oc1ccccc1C(=O)O,outcome,[1],inactive
same,outcome,[2],inactive
same,outcome,[4],inactive
same,outcome,[5],inactive
same,outcome,[6],inactive
same,outcome,[7],inactive
FC(F)(F)C(F)(F)C(F)(F)C(F)(F)C(F)(F)C(F)(F)CCI,outcome,[1],inactive
same,outcome,[2],inactive
same,outcome,[3],inactive
same,outcome,[4],inactive
same,outcome,[5],inactive
same,outcome,[7],inactive
same,outcome,[8],inactive
CC1(C)CC(N=C=O)CC(C)(CN=C=O)C1 (centres undefined),outcome,[1],inactive
same,outcome,[2],inactive
same,outcome,[3],inactive
same,outcome,[4],inactive
same,outcome,[5],inactive
same,outcome,[6],inactive
same,outcome,[7],inactive
same,outcome,[8],inactive
CCCCCCOCCO,outcome,[1],inactive
same,outcome,[2],inactive
same,outcome,[3],inactive
same,outcome,[4],inactive
same,outcome,[7],inactive
same,outcome,[8],inactive
CCCCOC(=O)CCCCCCCCC(=O)OCCCC,outcome,[1],inactive
same,outcome,[3],inactive
same,outcome,[4],inactive
same,outcome,[5],inactive
same,outcome,[6],inactive
same,outcome,[7],inactive
same,outcome,[8],inactive
C=CCOC(=O)c1ccccc1C(=O)OCC=C,AC50,[1],46.9 µM (active)
same,outcome,[3],inactive
same,outcome,[4],inactive
same,outcome,[6],inactive
same,outcome,[7],inactive
same,AC50,[8],46.4 µM (active)
CC=Cc1ccc(O)c(OC)c1,outcome,[1],inactive
same,outcome,[4],inactive
same,outcome,[5],inactive
same,outcome,[6],inactive
same,outcome,[8],inactive
